Screening data (PubChem)
DT40 TDP1 no CPT – qHTS for Inhibitors of human tyrosyl-DNA phosphodiesterase 1 (TDP1): qHTS in cells in absence of CPT. DT40 Tdp1-/- hTDP1 cells, no CPT, ATP luminescence, 48 h. Potency, µM (titrated, usually from 46.2 µM), most hits filed as inhibitors. 15% of 420,000 active. AID 686978, 2013; further: nearly all actives have a fitted effect of over 55% in size
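Luminescent ATP content (CellTiter-Glo) served as the growth readout. Knockout chicken DT40 cells expressing human TDP1 were exposed to compounds without camptothecin for a minimum 48 hr at 37 °C.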
HT1080 IDH1KD tx – qHTS for induction of synthetic lethality in tumor cells producing 2HG: qHTS for the HT-1080-IDH1KD cell line. AID 686971, 2013. HT-1080 IDH1 knockdown viability, ATP luminescence, 48 h. 2% of 360,000 active. Potency, µM (series often up to 46.1 µM), hits mostly cytotoxic
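Assay cells: HT-1080 with IDH1 knockdown, 750 per well, RPMI/5% FBS. Exposure: 48 h at 37 °C following 2 h pre-incubation. Read: CellTiter-Glo luminescence; fitted concentration-response, curve class assigned.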
DT40 TDP1 CPT – qHTS for Inhibitors of human tyrosyl-DNA phosphodiesterase 1 (TDP1): qHTS in cells in presence of CPT; chicken DT40 Tdp1-/-;hTDP1 cells + 20 nM CPT, ATP luminescence, 48 h; Potency, µM (top dose mostly 46.2 µM), usual class: inhibitors; 12% of 420,000 active; further: nearly all actives have a fitted effect of over 55% in size
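Chicken DT40 Tdp1-/- cells complemented with human TDP1, 400 cells/well, exposed to compounds plus 20 nM camptothecin for at least 48 h at 37 C; viability read as ATP content by CellTiter-Glo luminescence.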
HT1080NT lethal – qHTS for induction of synthetic lethality in tumor cells producing 2HG: qHTS for the HT-1080-NT fibrosarcoma cell line; HT-1080-NT fibrosarcoma viability, CellTiter-Glo ATP luminescence, 48 h; Potency, µM (highest dose often 46.1 µM), hits mostly cytotoxic; 1.6% of 360,000 active;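 further: NT is the 2HG producing partner of a matched IDH1 knockdown line; nearly all actives have a fitted effect of over 55% in size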
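A 48-hour cytotoxicity screen used HT-1080-NT cells plated 2 hours before compound delivery. ATP-based CellTiter-Glo luminescence measured viability, normalized to DMSO and no-cell controls.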
IL-1B inflam inh – qHTS for Inhibitors of Inflammasome Signaling: IL-1-beta AlphaLISA Primary Screen; THP-1 LPS/ATP IL-1B secretion, AlphaLISA, 16 h; hits give low values; activity change, % at 57.5 µM; 4.7% of 360,000 active; in the data active means activity change below about -50%; inconclusive means mostly about -30% to -49%
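THP-1 cells pretreated 1 hr with compounds (up to 57.5 uM final), then stimulated with LPS (250 ng/mL final) plus ATP (1.25 mM final); secreted IL-1B measured by AlphaLISA after 16 hr, decreased signal indicating inhibition.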
Large screens that a line does not name were inactive. Most compounds without a hit are left out; they make up all but 19% or so of the library. Unless noted, the call rests on the fitted dose curve; in most records, active means well fitted curve in the direction sought with a large enough effect; inconclusive means small, poorly fitted or top-dose-only effect, or another doubt; inactive means no such curve, though single readings can be large; an effect the other way counts as inactive or inconclusive.

CCN(CC)CCN1CCN(c2cncc(-c3ccc4ccccc4c3)n2)CC1	DT40 TDP1 no CPT 16.4µM, HT1080 IDH1KD tx 16.4µM, DT40 TDP1 CPT 11.6µM, HT1080NT lethal 23.1µM, IL-1B inflam inh -59.5
Cc1ccccc1NC(=O)COC(=O)c1cc(S(=O)(=O)N2CCOCC2)ccc1C	none
Cc1cc(N/N=C/c2ccc(N(C)C)cc2)nc(NCc2ccccc2)n1	DT40 TDP1 no CPT 5.8µM, DT40 TDP1 CPT 7.3µM, IL-1B inflam inh -61
CC1(C(=O)NCc2ccccc2)Cc2c(-c3ccc(C(N)=O)cc3)ccnc2O1 (centres undefined)	DT40 TDP1 no CPT 2.1µM, HT1080 IDH1KD tx 1.5µM, DT40 TDP1 CPT 1.6µM, HT1080NT lethal inconclusive
COc1cc(NC(=O)c2csc(-c3ccncc3)n2)cc(C(=O)Nc2cccc(C(F)(F)F)c2)c1	DT40 TDP1 no CPT 4.6µM, DT40 TDP1 CPT 8.2µM
O=C(Nc1ccccc1C(=O)O)c1ccc(NC(=O)c2ccc(Br)o2)cc1	DT40 TDP1 no CPT inconclusive, HT1080 IDH1KD tx inconclusive, DT40 TDP1 CPT inconclusive
Cc1cccnc1NC(=O)CCn1c(=O)oc2ccccc21	none
Cc1ccc(C)n1-c1ccc(NC(=O)c2ccccc2)cc1	DT40 TDP1 no CPT inconclusive, DT40 TDP1 CPT inconclusive, IL-1B inflam inh -53
Cc1ccc(-n2c(C)cc(/C=C3/C(=N)N4C(c5ccccc5)=CSC4=NC3=O)c2C)cc1	DT40 TDP1 no CPT 23µM, DT40 TDP1 CPT inconclusive
O=C(c1csnn1)N1CCC2(CCCN(c3ccccn3)C2)CC1	none (no result: HT1080 IDH1KD tx, HT1080NT lethal, IL-1B inflam inh)
CCNC(=O)c1ccccc1-c1nc(-c2ccccc2Cl)no1	DT40 TDP1 no CPT 18.4µM, DT40 TDP1 CPT inconclusive
CC(=O)Nc1ccc(NC(=O)COC(=O)c2c(-c3ccccc3)noc2C)cc1	DT40 TDP1 no CPT inconclusive, DT40 TDP1 CPT inconclusive
CCCCN(CC(=O)NC1CC1)S(=O)(=O)c1ccc(OCC)cc1	none
O=c1c2ccccc2c(/C=N/NS(=O)(=O)c2ccccc2)c(O)n1-c1ccccn1	none
CN(C)c1ccc(C=C(c2nnnn2-c2ccccc2)c2nnnn2-c2ccccc2)cc1	DT40 TDP1 no CPT 16.4µM, DT40 TDP1 CPT 20.6µM
NS(=O)(=O)c1ccc(NC(=O)c2cc(Cl)sc2Cl)cc1	IL-1B inflam inh inconclusive
COc1ccc(CN(C(=O)Nc2ccccc2)c2ccccn2)cc1OC	none (no result: HT1080 IDH1KD tx, HT1080NT lethal, IL-1B inflam inh)
Cc1ccc(F)cc1-c1nc(NC(C)C)nc2cc(-c3ccccc3)sc12	DT40 TDP1 no CPT 18µM, HT1080 IDH1KD tx inconclusive, DT40 TDP1 CPT inconclusive, IL-1B inflam inh inconclusive
O=S1(=O)C=CC(Nc2cccc(Cl)c2)C1 (centres undefined)	HT1080 IDH1KD tx inconclusive, HT1080NT lethal 10µM, IL-1B inflam inh -89
C[C@@H]1CC=C[C@H]2[C@H]1C(=O)N(Cc1ccccc1)[C@H]2c1ccc(/C=C/c2ccccc2)cc1F	DT40 TDP1 CPT inconclusive, HT1080NT lethal inconclusive
CCCCCCCCNCCS(=O)(=O)NCCCCCCCC	DT40 TDP1 no CPT 16µM, DT40 TDP1 CPT inconclusive
Cc1cc(Cl)ccc1NS(=O)(=O)c1c(C(=O)N2CCCCCC2)c(C)n(C)c1C	DT40 TDP1 no CPT 20.6µM, DT40 TDP1 CPT inconclusive (no result: HT1080 IDH1KD tx, HT1080NT lethal, IL-1B inflam inh)
Cc1ccc(S(=O)(=O)N2CCN(c3nc(-c4cccs4)nc4ccccc34)CC2)c(C)c1	DT40 TDP1 no CPT inconclusive, DT40 TDP1 CPT inconclusive (no result: IL-1B inflam inh)
CC(=O)c1cccc(Nc2cc(C)nc3nc(Cc4ccccc4)nn23)c1	none (no result: HT1080 IDH1KD tx, HT1080NT lethal, IL-1B inflam inh)
Cc1ccccc1Cn1c(C)c(C(=O)N(C)Cc2ccc(F)cc2)sc1=O	DT40 TDP1 no CPT 18.4µM, DT40 TDP1 CPT inconclusive
O=C(NC(=S)Nc1ccccc1N1CCOCC1)c1ccc(-c2cc(Cl)ccc2Cl)o1	DT40 TDP1 no CPT 23µM, DT40 TDP1 CPT inconclusive
CCCCn1nnnc1C(c1ccc(OC)cc1)N1CCN(C/C=C/c2ccccc2)CC1 (centres undefined)	DT40 TDP1 no CPT 18µM, HT1080 IDH1KD tx inconclusive, DT40 TDP1 CPT inconclusive, HT1080NT lethal inconclusive, IL-1B inflam inh inconclusive
